# Experimental data taken from PubChem BioAssay (NCATS).
# Several values for one entry are separate records, joined by “and”; a condition that tells them apart may be missing. Identical values can stand only once. A number with no mark means an inactive call. Results filed as inconclusive are left out. Entries that show only a call come without a potency. Activity calls are given as the source filed them. Unless noted, calls come from the whole dose curve; as a rule, active = well fitted curve in the direction sought with a large enough effect; inconclusive = small, poorly fitted or top-dose-only effect, or another doubt; inactive = no such curve, though single readings can be large; an effect the other way counts as inactive or inconclusive.
# Legend:
# [1] = molecular target: Cytochrome P450 3A4 (Homo sapiens) (UniProt P08684); experiment: qHTS Assay for Activators of Cytochrome P450 3A4 (AID 885); conditions: recombinant CYP3A4, Luciferin-PPXE luminescence, 60 min; series mostly up to 57.1 µM; note: nearly all actives have a fitted effect of over 65% in size
# Chain of Cytochrome P450 3A4 (Homo sapiens) (P08684 whole entry, looked up): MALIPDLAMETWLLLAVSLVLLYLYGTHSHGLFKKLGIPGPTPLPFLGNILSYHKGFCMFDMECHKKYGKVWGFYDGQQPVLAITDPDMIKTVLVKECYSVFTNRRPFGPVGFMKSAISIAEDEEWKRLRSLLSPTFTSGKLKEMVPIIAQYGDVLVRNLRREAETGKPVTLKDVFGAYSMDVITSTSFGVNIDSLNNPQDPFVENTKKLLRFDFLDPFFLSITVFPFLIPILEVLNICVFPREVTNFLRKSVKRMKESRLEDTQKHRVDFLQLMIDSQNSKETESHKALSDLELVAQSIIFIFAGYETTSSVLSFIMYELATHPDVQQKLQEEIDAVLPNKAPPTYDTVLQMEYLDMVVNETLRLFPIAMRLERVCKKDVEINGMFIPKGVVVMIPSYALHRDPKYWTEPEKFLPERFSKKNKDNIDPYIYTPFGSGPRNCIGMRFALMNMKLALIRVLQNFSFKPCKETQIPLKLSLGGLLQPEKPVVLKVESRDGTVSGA
# Procedure, shortened: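 Luminescent readout of luciferin formed from 25 uM Luciferin-PPXE (KM level) by 20 nM CYP3A4 in 200 mM KPO4, with 60 min NADPH-driven reaction at room temperature after 10 min compound exposure. Ketoconazole (57 uM) defined 100% inhibition.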
# [2] = molecular target: Cytochrome P450 2C19 (Homo sapiens) (UniProt P33261); experiment: qHTS Assay for Inhibitors and Substrates of Cytochrome P450 2C19 (AID 899); conditions: recombinant CYP2C19, luciferin-H EGE luminescence; series mostly up to 11.4 µM; note: nearly all actives have a fitted effect of over 60% in size; note: potency is the fitted concentration of half-maximal effect
# Chain of Cytochrome P450 2C19 (Homo sapiens) (P33261 whole entry, looked up): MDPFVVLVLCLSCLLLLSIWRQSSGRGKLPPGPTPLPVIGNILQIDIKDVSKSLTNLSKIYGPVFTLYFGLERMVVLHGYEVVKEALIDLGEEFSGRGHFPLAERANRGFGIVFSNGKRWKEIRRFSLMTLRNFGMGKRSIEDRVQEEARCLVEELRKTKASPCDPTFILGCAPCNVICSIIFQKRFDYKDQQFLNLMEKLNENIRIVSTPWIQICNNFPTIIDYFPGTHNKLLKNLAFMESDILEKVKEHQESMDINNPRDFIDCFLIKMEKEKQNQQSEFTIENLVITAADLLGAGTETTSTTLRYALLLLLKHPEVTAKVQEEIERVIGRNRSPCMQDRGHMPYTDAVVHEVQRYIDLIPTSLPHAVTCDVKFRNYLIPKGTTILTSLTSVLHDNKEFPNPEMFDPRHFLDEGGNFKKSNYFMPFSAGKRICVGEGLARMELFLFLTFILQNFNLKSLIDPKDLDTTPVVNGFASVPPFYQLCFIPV
# Procedure, shortened: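 5 nM human CYP2C19 with 10uM Luciferin-H EGE (at KM) in 50mM KPO4, compound preincubated 10 min at 37C, then NADPH regeneration for 60 min at 37C. Luciferin read by luminescence after detection reagent; normalized to 57uM ketoconazole as full inhibition.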
# [3] = qHTS Assay for Identification of Small Molecule Agonists for Hypoxia Response Element Signaling Pathway (AID 914; active = well fitted activation curve with a large enough effect in the signal ratio, with a control signal flat, not every such curve was filed as active; the % refers to the signal ratio); conditions: ME-180 (cervical carcinoma) HRE-bla reporter, beta-lactamase ratio, CoCl2, 17 h; active compounds read high
# Procedure, shortened: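 In Opti-MEM containing 0.5% dialyzed FBS and 10 mM HEPES, ME-180 HRE-bla cells received a compound titration and EC50 CoCl2. They were incubated 17 hours, then CCF4-loaded 2.5 hours at room temperature before ratio reading.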
# [4] = molecular target: Cytochrome P450 2D6 (Homo sapiens) (UniProt P10635); experiment: qHTS Assay for Inhibitors and Substrates of Cytochrome P450 2D6 (AID 891); conditions: recombinant CYP2D6, luciferin-ME EGE luminescence; series mostly up to 11.4 µM; note: nearly all actives have a fitted effect of over 60% in size; note: potency is the fitted concentration of half-maximal effect
# Chain of Cytochrome P450 2D6 (Homo sapiens) (P10635 whole entry, looked up): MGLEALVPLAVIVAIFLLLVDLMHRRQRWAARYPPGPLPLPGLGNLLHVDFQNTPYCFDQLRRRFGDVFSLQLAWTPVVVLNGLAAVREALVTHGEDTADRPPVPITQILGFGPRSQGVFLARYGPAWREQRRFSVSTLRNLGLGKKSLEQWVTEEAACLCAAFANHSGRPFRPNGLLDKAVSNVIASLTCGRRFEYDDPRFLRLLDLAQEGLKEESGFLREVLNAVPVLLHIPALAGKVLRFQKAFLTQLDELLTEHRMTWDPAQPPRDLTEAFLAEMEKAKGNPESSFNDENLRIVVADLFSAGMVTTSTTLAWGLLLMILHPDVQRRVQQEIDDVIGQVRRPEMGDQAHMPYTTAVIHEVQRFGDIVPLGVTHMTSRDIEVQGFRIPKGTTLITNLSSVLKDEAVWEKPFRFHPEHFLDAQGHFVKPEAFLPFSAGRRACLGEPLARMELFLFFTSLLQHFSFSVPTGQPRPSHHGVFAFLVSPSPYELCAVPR
# Procedure, shortened: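 Luminescent read-out of luciferin formed by 5 nM human CYP2D6 demethylating 30 uM Luciferin-ME EGE (Km level) over 60 min at room temperature after NADPH regeneration addition. Data normalized to full inhibition by 1.43 uM quinidine.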
# [5] = Confirmation and Secondary Assay for Modulators of Hemoglobin Beta Chain Splicing at IVS2 654 locus (AID 910); conditions: HeLa EGFP-654 splicing reporter, GFP fluorescence, 48 h; series mostly up to 46.1 µM;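 note: HeLa cells stably carrying EGFP split by mutant beta-globin IVS2-654 intron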
# Procedure, shortened: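 HeLa cells stably expressing EGFP interrupted by β-globin IVS2-654 intron, seeded overnight in Opti-MEM/2% FCS, then treated 2 days at 37 °C. Restored splicing read as total peak GFP intensity per well by laser scanning cytometry (488 nm excitation, 500–520 nm emission); 500 nM antisense PNA as control.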
# [6] = Confirmation and Secondary Assay for Modulators of Hemoglobin Beta Chain Splicing at IVS2 705 locus (AID 930); conditions: HeLa EGFP-705 splicing reporter, GFP fluorescence, 48 h; series mostly up to 46.1 µM;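 note: HeLa cells stably expressing the EGFP-705 splicing reporter; GFP fluorescence per well restored by corrected splicing of the IVS2-705 intron in EGFP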
# Procedure, shortened: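 Per-well GFP, captured at 1 x 8 µm resolution with 488 nm excitation, served as the read-out for HeLa EGFP-705 cells incubated 2 days with test compound versus DMSO.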
structure (smiles),measurement,setting,value
C/C(CCN1CCc2nc(-c3ccccc3)c(-c3ccccc3)cc2C1)=N\OC[C@@H](C)[C@H](OCc1ccccc1)C(C)C,"activity change, positive = activation",[1],-51.7% [at 11.4 µM]
same,Potency,[2],1580 nM (active)
COc1ccc(-c2ccc3c(n2)CCCN3C[C@H](O)CN2CCCc3nc(-c4ccc(Br)cc4)ccc32)cc1,"activity change, positive = activation",[1],-31.9% [at 11.4 µM]
same,activation,[3],17.4% and 18.3%
CC(C)CO/N=C1/C[C@@H](O)[C@@H](O)[C@@H]2[C@@H]3C(=O)N(Cc4ccc5c(c4)OCO5)C(=O)[C@H]3CC[C@H]12,"activity change, positive = activation",[1],-96.6% [at 11.4 µM]
same,Potency,[2],3980 nM (active)
CCCNC(=O)OC[C@@H]1O[C@H](CCON=C(C)C)C=C[C@@H]1Oc1ccc(OC)cc1,"activity change, positive = activation",[1],-58.2% [at 11.4 µM]
same,activation,[3],-3.17%
CCOC(=O)OCC1OC(C#Cc2ccc(Br)cc2)C=CC1OC(=O)OCC (stereo not drawn),"activity change, positive = activation",[1],-52.5% [at 11.4 µM]
same,Potency,[4],inactive
same,Potency,[2],inactive
CC1CCC2C(=O)N3C(CCC(C)[C@H]3c3ccccc3Br)C(=O)N2C1c1ccccc1Br (stereo partly drawn),"activity change, positive = activation",[1],-55.3% [at 11.4 µM]
same,Potency,[4],3160 nM (active)
same,Potency,[2],inactive
CC(=O)OC[C@@H]1O[C@H](C/C=N\OCC[C@H]2C=C[C@H](OC(C)=O)[C@@H](COC(C)=O)O2)C=C[C@@H]1OC(C)=O,"activity change, positive = activation",[1],-31% [at 11.4 µM]
same,Potency,[2],inactive
CC(C)c1c(O)ccc2c1CCC1C(C)(C)CCC[C@@]21C (stereo partly drawn),Potency,[1],inactive
same,outcome,[5],inactive
same,outcome,[6],inactive
CC/C=C\CC[C@H](OC(=O)c1ccc(Br)cc1)C1=CCCCC1=O,"activity change, positive = activation",[1],-40.7% [at 11.4 µM]
same,Potency,[2],2000 nM (active)
CCC1CN2CCc3cc(OC)c(OC)cc3C2CC1CC1NCCc2cc(OC)c(OC)cc21 (stereo not drawn),Potency,[1],inactive
same,outcome,[5],inactive
same,outcome,[6],inactive
C[C@@H]1/C=C\CC(=O)OC[C@H](C)C(=O)N[C@@H](Cc2ccccc2)C(=O)OC1,"activity change, positive = activation",[1],-37.2% [at 11.4 µM]
same,Potency,[4],inactive
same,Potency,[2],inactive
C=CCc1cccc(C2C(C)CCC3C(=O)N4C(CCC(C)C4c4cccc(CC=C)c4)C(=O)N32)c1 (stereo not drawn),"activity change, positive = activation",[1],-58.4% [at 11.4 µM]
same,Potency,[2],inactive
CC1CCC2C(=O)OC(CN3C(=O)c4ccccc4C3=O)CN2C1c1ccc(Br)cc1 (stereo not drawn),"activity change, positive = activation",[1],-55.7% [at 11.4 µM]
same,Potency,[2],inactive
CNC1CCC(c2ccc(Cl)c(Cl)c2)c2ccccc21 (stereo not drawn),Potency,[1],inactive
same,outcome,[5],inactive
same,outcome,[6],inactive
C[C@@H]1O[C@H]2C3=C(C(=O)[C@H]4O[C@@H]4[C@H]3O)[C@@H]1[C@@H]1[C@@H](C)OC=C3[C@H](O)[C@H]4O[C@@H]4/C(=N\OCc4ccccc4)[C@]312,"activity change, positive = activation",[1],-31.8% [at 11.4 µM]
same,Potency,[2],631 nM (active)
C=CC(C1=CC(=O)C(OC)=C(OC)C1=O)c1ccccc1 (stereo not drawn),Potency,[1],inactive
same,outcome,[5],inactive
C[C@@H]1OC2C3=C(C(=O)[C@H]4O[C@@H]4[C@H]3O)[C@@H]1[C@H]1[C@H](C)OC=C3[C@H](O)[C@H]4O[C@H]4/C(=N\OCc4ccccc4)[C@@]321,"activity change, positive = activation",[1],-58.8% [at 11.4 µM]
same,Potency,[2],inactive
CC(=O)OC[C@@H]1O[C@@H](O/N=C2/C[C@@H](O)[C@@H](O)[C@@H]3[C@@H]4C(=O)N(c5cccc(Oc6ccccc6)c5)C(=O)[C@H]4CC[C@H]23)[C@H](OC(C)=O)[C@H](OC(C)=O)[C@@H]1OC(C)=O,"activity change, positive = activation",[1],-36.6% [at 11.4 µM]
same,Potency,[2],inactive
CC1(C)CC[C@]2(C(=O)O)C(O)C[C@@]3(C)C(=CCC4[C@@]5(C)CCC(O)C(C)(C)C5CC[C@@]43C)C2C1 (stereo partly drawn),Potency,[1],inactive
same,outcome,[5],inactive
same,outcome,[6],inactive
CCN1C(=O)[C@H]2[C@H]3[C@H](O)[C@H](O)C/C(=N/O[C@@H](C)c4cn([C@H](CO)Cc5ccccc5)nn4)[C@@H]3CC[C@@H]2C1=O,"activity change, positive = activation",[1],-35.2% [at 11.4 µM] and -33% [at 11.4 µM]
same,activation,[3],1.7%
COC(=O)[C@@H]1CC[C@H](C)[C@@H](c2ccc(C)cc2)N1C(=O)c1ccc(/C=N\OC[C@@H]2O[C@H](c3ccccc3)C=C[C@@H]2Oc2ccc(OC)cc2)cc1,"activity change, positive = activation",[1],-30% [at 11.4 µM]
same,Potency,[2],50.1 nM (active)
COc1ccc(OC2C(O)COC2/C=C/c2ccccc2)cc1 (stereo not drawn),"activity change, positive = activation",[1],-47.5% [at 11.4 µM] and -40.4% [at 11.4 µM]
same,Potency,[4],inactive
same,Potency,[2],2000 nM (active)
CCCCCC(=O)O[C@@]1(C(C)=O)CCC2C3CCC4=CC(=O)CC[C@@]4(C)C3CC[C@]21C (stereo partly drawn),Potency,[1],inactive
same,outcome,[5],inactive
same,outcome,[6],inactive
C#CCCCCCCCCCCCC(O)CC(O)COC(C)=O (stereo not drawn),Potency,[1],inactive
same,outcome,[5],inactive
same,outcome,[6],inactive
COc1ccc(OC)c(-c2ccccc2/C=N/NS(=O)(=O)c2ccc(C)cc2)c1,"activity change, positive = activation",[1],-59.9% [at 11.4 µM]
same,Potency,[4],inactive
same,Potency,[2],100 nM (active)
COc1c(CC(=O)c2cc3c(cc2O)OC(C)(C)C(O)C3)ccc2c1C=CC(C)(C)O2 (stereo not drawn),Potency,[1],inactive
same,outcome,[5],inactive
same,outcome,[6],inactive
CC(C)(C)N1C(=O)[C@H]2[C@@H]3[C@H](O)[C@H](O)CC(=O)[C@H]3CC[C@H]2C1=O,Potency,[2],inactive
COC(=O)C(/C=C/C(C)Cc1cc(Br)cc(OCc2ccccc2)c1OC)OCc1ccccc1 (stereo not drawn),Potency,[2],inactive
C[C@@H](c1ccccc1)N1C(=O)[C@H]2[C@@H]3[C@H](O)C=CC(=O)[C@H]3CC[C@H]2C1=O,Potency,[4],inactive
CCOC(=O)CCN1C(=O)[C@H]2[C@@H]3[C@H](O)[C@H](O)CC(=O)[C@H]3CC[C@H]2C1=O,Potency,[4],inactive
